Laboratory results from the supplement of paper PMC10849652.
Of roughly 8,800 targets only a part is listed; those with a hit were picked by preference. About 0.5% of all pairs of compound and target were hits.

Legend:
Assay in all cases: log2 fold change, soluble protein after heating vs DMSO (PISA); higher = thermal stabilisation; K562 lysate, 10 uM; active = over 0.2 and 3.5 SD of the protein, either way, in both replicates (recomputed)
[1] = compound: CS(=O)(=O)CCNCc1ccc(-c2ccc3ncnc(Nc4ccc(OCc5cccc(F)c5)c(Cl)c4)c3c2)o1 [lapatinib]
In short: (§1)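 Log-two fold change in thermal stability relative to solvent controls is reported from duplicates. For each sample, crude K562 extract from dounce-homogenised pellets in PBS pH 7.4 with 1 mM MgCl2, at 1 mg/mL protein, was treated with 10 μM compound for 30 min. Aliquots heated for 3 min across 48°C-58°C were pooled, brought to 0.5% NP-40 at 4°C and cleared at 21,000xg for 90 min. The supernatant was quantified by TMTpro 16plex LC-MS/MS with channel sums equalised.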

[2] = compound: CS(=O)(=O)N1CCN(Cc2cc3nc(-c4cccc5[nH]ncc45)nc(N4CCOCC4)c3s2)CC1 [pictilisib]
In short: as §1

[3] = compound: C[C@@H](Oc1cc(-c2cnn(C3CCNCC3)c2)cnc1N)c1c(Cl)ccc(F)c1Cl [crizotinib]
In short: as §1

[4] = compound: C[C@H](C1=CC=C(C=C1)C(=O)NC2=C3C=CNC3=NC=C2)N
In short: as §1

[5] = compound: C[C@H](Nc1ncnc2nc[nH]c12)c1cc2cccc(Cl)c2c(=O)n1-c1ccccc1 [duvelisib]
In short: as §1

[6] = compound: Cc1cc(Nc2cc(CN3CCOCC3)c3nc(C)c(Cc4ccc(Cl)cc4F)n3n2)n[nH]1 [gandotinib]
In short: as §1

[7] = compound: Cc1cc(Nc2cc(N3CCN(C)CC3)nc(Sc3ccc(NC(=O)C4CC4)cc3)n2)n[nH]1 [tozasertib]
In short: as §1

[8] = compound: Cc1ccc(-n2nc(C(C)(C)C)cc2NC(=O)Nc2ccc(OCCN3CCOCC3)c3ccccc23)cc1 [doramapimod]
In short: as §1

[9] = compound: Cc1ccc(NC(=O)c2ccc(CN3CC[C@H](N(C)C)C3)c(C(F)(F)F)c2)cc1Nc1nccc(-c2cncnc2)n1 [bafetinib]
In short: as §1

[10] = compound: Cc1cccc(CC(=O)N2CCc3c2ccc(-c2cn(C)c4ncnc(N)c24)c3F)n1
In short: as §1

[11] = compound: Cc1cn(-c2cc(NC(=O)c3ccc(C)c(Nc4nccc(-c5cccnc5)n4)c3)cc(C(F)(F)F)c2)cn1 [nilotinib]
In short: as §1

[12] = compound: Cc1nc(Nc2n[nH]c3c2CN(C(=O)N[C@H](CN(C)C)c2ccccc2)C3(C)C)c2sccc2n1
In short: as §1

[13] = compound: Cc1nc(Nc2ncc(C(=O)Nc3c(C)cccc3Cl)s2)cc(N2CCN(CCO)CC2)n1 [dasatinib]
In short: as §1

[14] = compound: Cc1ncc(-c2ccnc(Nc3ccc(S(C)(=O)=O)cc3)n2)n1C(C)C
In short: as §1

[15] = compound: Cn1cc(-c2ccc3c(c2)CCN3C(=O)Cc2cccc(C(F)(F)F)c2)c2c(N)ncnc21
In short: as §1

[16] = compound: Cn1cc(CNCC2CCN(c3ncc(C(=O)NO)cn3)CC2)c2ccccc21 [quisinostat]
In short: as §1

[17] = compound: Cn1cncc1[C@@](N)(c1ccc(Cl)cc1)c1ccc2c(c1)c(-c1cccc(Cl)c1)cc(=O)n2C [tipifarnib]
In short: as §1

[18] = compound: NC(=O)Nc1cc(-c2cccc(F)c2)sc1C(=O)N[C@H]1CCCNC1
In short: as §1

[19] = compound: NC(=O)c1cnc(N[C@@H]2CCCC[C@@H]2N)nc1Nc1cccc(-n2nccn2)c1
In short: as §1

[20] = compound: NC1(c2ccc(-c3nc4ccn5c(=O)[nH]nc5c4cc3-c3ccccc3)cc2)CCC1
In short: as §1

Measured: log2 fold change

CUL1 (UniProt Q13616)
inactive: [1] -0.007 | [2] 0.004 | [3] 0.014 | [4] -0.007 | [5] 0.015 | [6] 0.03 | [7] -0.001 | [8] 0.01 | [9] 0.03 | [10] -0.002 | [11] 0.025 | [12] 0.022 | [13] 0.034 | [14] 0.028 | [15] 0.027 | [16] 0.017 | [17] 0.001 | [18] -0.021 | [19] -0.011 | [20] -0.004

DCP2 (UniProt Q8IU60)
inactive: [1] -0.027 | [2] 0.011 | [3] 0.038 | [4] 0.021 | [5] -0.011 | [6] -0.148 | [7] 0.018 | [8] 0.01 | [9] -0.062 | [10] -0.041 | [11] -0.065 | [12] -0.051 | [13] 0.009 | [14] 0.032 | [15] -0.018 | [16] -0.094 | [17] -0.012 | [18] 0.014 | [19] 0.03 | [20] 0.024

COG3 (UniProt Q96JB2)
Sequence of UniProt Q96JB2 (Q96JB2 whole entry, looked up): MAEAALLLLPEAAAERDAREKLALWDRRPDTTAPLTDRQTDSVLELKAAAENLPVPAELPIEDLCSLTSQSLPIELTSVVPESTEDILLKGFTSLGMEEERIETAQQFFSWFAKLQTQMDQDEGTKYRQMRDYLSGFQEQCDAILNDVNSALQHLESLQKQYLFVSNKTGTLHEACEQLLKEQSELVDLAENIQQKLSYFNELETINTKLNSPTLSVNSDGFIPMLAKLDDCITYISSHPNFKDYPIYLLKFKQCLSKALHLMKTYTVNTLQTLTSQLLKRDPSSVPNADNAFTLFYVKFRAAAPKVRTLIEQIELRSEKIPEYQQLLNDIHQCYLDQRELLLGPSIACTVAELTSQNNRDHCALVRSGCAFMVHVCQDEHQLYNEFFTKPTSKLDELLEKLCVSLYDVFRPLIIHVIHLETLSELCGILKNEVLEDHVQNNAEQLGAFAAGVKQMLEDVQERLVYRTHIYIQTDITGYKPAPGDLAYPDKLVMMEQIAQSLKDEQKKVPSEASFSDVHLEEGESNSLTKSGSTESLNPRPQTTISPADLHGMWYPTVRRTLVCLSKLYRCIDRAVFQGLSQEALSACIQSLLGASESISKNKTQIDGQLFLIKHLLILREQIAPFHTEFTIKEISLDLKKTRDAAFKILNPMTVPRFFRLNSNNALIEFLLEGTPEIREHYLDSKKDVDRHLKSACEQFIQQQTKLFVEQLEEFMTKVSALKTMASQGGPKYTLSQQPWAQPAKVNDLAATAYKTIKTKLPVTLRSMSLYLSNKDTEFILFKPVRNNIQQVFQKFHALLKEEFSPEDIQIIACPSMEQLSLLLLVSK
inactive: [1] -0.036 | [2] -0.054 | [3] -0.062 | [4] -0.036 | [5] 0.006 | [6] -0.064 | [7] 0.015 | [8] 0.03 | [9] 0.003 | [10] 0.093 | [11] -0.02 | [12] -0.023 | [13] -0.13 | [14] -0.002 | [15] 0.023 | [16] -0.097 | [17] 0.022 | [18] 0.044 | [19] 0.024 | [20] -0.083

DDX54 isoform 2 (UniProt Q8TDD1)
Sequence of UniProt Q8TDD1 (Q8TDD1 whole entry, looked up): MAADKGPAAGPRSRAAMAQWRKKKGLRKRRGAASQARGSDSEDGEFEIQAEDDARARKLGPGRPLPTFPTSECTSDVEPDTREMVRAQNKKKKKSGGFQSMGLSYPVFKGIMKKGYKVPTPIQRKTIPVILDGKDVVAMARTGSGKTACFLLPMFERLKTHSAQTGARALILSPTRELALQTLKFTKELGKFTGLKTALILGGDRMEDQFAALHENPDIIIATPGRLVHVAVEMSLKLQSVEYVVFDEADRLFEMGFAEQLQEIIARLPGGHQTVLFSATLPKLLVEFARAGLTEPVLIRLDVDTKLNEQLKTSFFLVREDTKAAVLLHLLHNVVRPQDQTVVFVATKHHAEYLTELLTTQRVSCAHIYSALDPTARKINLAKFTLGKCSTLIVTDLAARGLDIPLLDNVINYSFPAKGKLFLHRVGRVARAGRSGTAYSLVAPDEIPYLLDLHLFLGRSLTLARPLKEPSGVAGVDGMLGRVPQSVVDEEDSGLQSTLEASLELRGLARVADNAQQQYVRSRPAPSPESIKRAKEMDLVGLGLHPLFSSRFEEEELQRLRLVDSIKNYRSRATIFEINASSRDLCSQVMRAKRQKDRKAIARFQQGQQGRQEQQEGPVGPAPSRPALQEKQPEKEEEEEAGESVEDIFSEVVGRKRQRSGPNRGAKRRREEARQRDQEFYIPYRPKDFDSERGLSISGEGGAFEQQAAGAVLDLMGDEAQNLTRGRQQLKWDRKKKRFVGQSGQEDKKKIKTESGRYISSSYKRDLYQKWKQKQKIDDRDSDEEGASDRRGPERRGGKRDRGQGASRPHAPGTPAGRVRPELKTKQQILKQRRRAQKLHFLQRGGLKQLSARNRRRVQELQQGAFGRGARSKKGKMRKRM
inactive: [1] -0.03 | [2] 0.075 | [3] -0.057 | [4] -0.025 | [5] 0.025 | [6] 0.01 | [7] 0.035 | [8] 0.019 | [9] 0.11 | [10] 0.101 | [11] 0.047 | [12] -0.035 | [13] 0.002 | [14] 0.019 | [15] 0.089 | [16] 0.042 | [17] -0.023 | [18] 0.021 | [19] 0.001 | [20] 0.011

COG4 (UniProt Q9H9E3)
Sequence of UniProt Q9H9E3 (Q9H9E3 whole entry, looked up): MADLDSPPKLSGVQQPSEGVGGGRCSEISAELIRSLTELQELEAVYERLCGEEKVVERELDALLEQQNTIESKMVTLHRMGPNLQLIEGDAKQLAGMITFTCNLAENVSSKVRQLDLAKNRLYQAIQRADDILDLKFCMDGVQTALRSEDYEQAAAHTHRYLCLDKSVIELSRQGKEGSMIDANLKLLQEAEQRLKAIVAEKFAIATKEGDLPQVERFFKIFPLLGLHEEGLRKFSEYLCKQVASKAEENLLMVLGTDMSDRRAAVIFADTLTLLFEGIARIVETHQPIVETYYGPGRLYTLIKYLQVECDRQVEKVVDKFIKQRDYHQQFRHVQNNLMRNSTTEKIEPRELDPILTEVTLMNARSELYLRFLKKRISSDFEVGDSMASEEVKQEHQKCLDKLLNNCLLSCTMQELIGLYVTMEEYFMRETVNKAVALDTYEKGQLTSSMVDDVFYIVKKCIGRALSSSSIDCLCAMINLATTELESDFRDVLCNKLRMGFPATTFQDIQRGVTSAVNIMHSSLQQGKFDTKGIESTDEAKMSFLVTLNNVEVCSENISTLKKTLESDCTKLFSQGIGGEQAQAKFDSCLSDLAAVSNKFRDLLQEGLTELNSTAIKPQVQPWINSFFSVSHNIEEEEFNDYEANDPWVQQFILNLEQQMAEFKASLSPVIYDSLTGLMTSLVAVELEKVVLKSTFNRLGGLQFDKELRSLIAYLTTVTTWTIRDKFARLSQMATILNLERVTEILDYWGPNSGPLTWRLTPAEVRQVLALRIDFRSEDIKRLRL
inactive: [1] -0.02 | [2] -0.164 | [3] -0.088 | [4] -0.014 | [5] 0.022 | [6] -0.207 | [7] 0.018 | [8] 0.026 | [9] 0.025 | [10] 0.036 | [11] -0.038 | [12] -0.01 | [13] -0.093 | [14] 0.008 | [15] 0.048 | [16] -0.047 | [17] 0.006 | [18] 0.004 | [19] 0.001 | [20] 0.055

DNAJC5 (UniProt Q9H3Z4)
Sequence of UniProt Q9H3Z4 (Q9H3Z4 whole entry, looked up): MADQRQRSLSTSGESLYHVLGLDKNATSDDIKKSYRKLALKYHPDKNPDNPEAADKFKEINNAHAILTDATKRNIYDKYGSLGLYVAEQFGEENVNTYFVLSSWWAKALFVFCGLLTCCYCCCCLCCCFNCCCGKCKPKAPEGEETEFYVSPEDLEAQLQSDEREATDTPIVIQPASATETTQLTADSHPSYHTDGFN
inactive: [1] -0.021 | [2] 0.075 | [3] 0.007 | [5] -0.041 | [6] 0.161 | [7] -0.054 | [8] 0.023 | [9] -0.144 | [11] -0.136 | [12] -0.043 | [13] -0.002 | [14] 0.008 | [15] -0.029 | [16] -0.05 | [17] 0.043 | [18] -0.045 | [19] 0.062 | [20] 0.024
active: [4] -0.377 | [10] 0.334

CYP24A1 (UniProt Q07973)
Sequence of UniProt Q07973 (Q07973 whole entry, looked up): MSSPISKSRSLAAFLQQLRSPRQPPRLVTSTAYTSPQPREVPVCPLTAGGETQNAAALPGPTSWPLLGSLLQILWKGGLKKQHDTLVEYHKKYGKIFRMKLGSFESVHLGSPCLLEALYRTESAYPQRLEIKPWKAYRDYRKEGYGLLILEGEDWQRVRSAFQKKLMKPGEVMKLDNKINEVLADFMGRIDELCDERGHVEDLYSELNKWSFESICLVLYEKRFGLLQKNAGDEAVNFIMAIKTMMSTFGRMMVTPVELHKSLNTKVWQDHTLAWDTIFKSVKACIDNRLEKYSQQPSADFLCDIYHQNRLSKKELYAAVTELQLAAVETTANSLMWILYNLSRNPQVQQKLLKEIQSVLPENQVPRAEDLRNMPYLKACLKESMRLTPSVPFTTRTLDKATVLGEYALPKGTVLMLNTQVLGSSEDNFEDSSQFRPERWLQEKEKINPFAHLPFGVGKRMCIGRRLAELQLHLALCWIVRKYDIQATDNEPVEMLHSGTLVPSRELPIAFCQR
inactive: [1] -0.099 | [2] 0.015 | [3] -0.289 | [5] 0.077 | [6] 0.235 | [7] -0.02 | [8] 0.006 | [9] -0.209 | [10] 0.325 | [11] 0.036 | [12] -0.029 | [13] -0.049 | [14] 0.015 | [15] 0.008 | [16] -0.33 | [17] -0.018 | [18] 0.04 | [19] 0.068 | [20] -0.161
active: [4] -0.462

DOCK8 (UniProt Q8NF50)
inactive: [1] -0.032 | [2] -0.011 | [3] -0.03 | [4] -0.002 | [5] 0.003 | [6] -0.097 | [7] 0.042 | [8] 0.029 | [9] -0.062 | [10] 0.02 | [11] -0.007 | [12] -0.023 | [13] -0.045 | [14] 0.04 | [15] 0.058 | [16] -0.053 | [17] -0.033 | [18] 0.032 | [19] 0.016 | [20] 0

CIC (UniProt I3L2J0)
inactive: [1] -0.074 | [2] -0.02 | [3] -0.002 | [4] -0.052 | [5] -0.047 | [6] 0.006 | [7] 0.02 | [8] -0.036 | [9] -0.08 | [10] 0.037 | [11] 0.045 | [12] 0.024 | [13] 0 | [14] 0.001 | [15] 0.006 | [16] 0.027 | [17] -0.087 | [18] -0.053 | [19] -0.073 | [20] 0.014

CSK (UniProt P41240)
active: [13] 0.578 | [18] 0.646
inactive: [1] -0.022 | [2] -0.017 | [3] 0.259 | [4] -0.075 | [5] -0.026 | [6] 0.377 | [7] 0.098 | [8] -0.005 | [9] 0.41 | [10] 0 | [11] 0.144 | [12] 0.125 | [14] 0.002 | [15] 0.102 | [16] -0.08 | [17] -0.041 | [19] 0.071 | [20] -0.043

DNAAF5 (UniProt Q86Y56)
Sequence of UniProt Q86Y56 (Q86Y56 whole entry, looked up): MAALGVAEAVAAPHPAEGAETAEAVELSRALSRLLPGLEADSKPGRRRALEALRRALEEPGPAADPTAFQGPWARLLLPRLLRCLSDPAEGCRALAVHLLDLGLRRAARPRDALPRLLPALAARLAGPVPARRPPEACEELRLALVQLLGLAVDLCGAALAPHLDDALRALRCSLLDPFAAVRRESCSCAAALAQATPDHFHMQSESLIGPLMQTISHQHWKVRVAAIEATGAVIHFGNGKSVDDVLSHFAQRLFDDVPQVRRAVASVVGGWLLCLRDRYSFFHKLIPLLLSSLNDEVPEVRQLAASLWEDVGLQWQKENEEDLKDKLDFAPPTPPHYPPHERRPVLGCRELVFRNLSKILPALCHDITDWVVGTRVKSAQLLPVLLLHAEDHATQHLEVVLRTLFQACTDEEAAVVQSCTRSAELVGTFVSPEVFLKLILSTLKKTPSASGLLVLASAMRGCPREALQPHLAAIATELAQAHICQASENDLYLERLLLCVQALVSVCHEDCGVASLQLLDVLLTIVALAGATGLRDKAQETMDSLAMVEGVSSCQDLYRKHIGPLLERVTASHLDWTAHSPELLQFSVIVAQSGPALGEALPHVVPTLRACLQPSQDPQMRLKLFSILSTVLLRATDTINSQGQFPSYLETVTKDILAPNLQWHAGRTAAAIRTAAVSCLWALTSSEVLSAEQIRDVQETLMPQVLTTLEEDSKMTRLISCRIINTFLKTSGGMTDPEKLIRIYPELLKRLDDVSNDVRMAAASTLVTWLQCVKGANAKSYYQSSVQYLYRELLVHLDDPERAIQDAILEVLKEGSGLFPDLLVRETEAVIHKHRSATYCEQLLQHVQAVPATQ
inactive: [1] -0.03 | [2] -0.008 | [3] -0.104 | [4] 0.016 | [5] 0.021 | [6] -0.147 | [7] -0.055 | [8] 0.024 | [9] -0.066 | [10] 0.027 | [11] -0.015 | [12] 0.004 | [13] -0.118 | [14] -0.024 | [15] 0.007 | [16] -0.1 | [17] -0.002 | [18] 0.073 | [19] 0.006 | [20] 0.024

CNOT4 isoform 6 (UniProt O95628)
inactive: [1] 0.039 | [2] -0.06 | [3] 0.146 | [4] -0.093 | [5] -0.011 | [6] 0.075 | [7] -0.027 | [9] -0.054 | [10] 0.028 | [11] -0.004 | [12] 0.053 | [13] 0.034 | [14] 0.057 | [15] 0.013 | [16] 0.107 | [17] -0.018 | [18] 0.041 | [19] -0.022 | [20] 0.008
active: [8] -0.234

CYCS (UniProt P99999)
Sequence of UniProt P99999 (P99999 whole entry, looked up): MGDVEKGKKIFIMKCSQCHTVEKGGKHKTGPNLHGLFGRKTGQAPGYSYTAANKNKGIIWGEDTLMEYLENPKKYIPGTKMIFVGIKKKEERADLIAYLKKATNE
inactive: [1] 0.015 | [2] -0.033 | [3] 0.036 | [4] -0.054 | [5] -0.039 | [6] 0.056 | [7] -0.004 | [8] -0.029 | [9] 0.06 | [10] -0.006 | [11] 0.014 | [12] -0.038 | [13] 0.001 | [14] 0.008 | [15] -0.037 | [16] 0.035 | [17] 0.015 | [18] -0.003 | [19] -0.015 | [20] 0.022

CIB1 (UniProt Q99828)
Sequence of UniProt Q99828 (Q99828 whole entry, looked up): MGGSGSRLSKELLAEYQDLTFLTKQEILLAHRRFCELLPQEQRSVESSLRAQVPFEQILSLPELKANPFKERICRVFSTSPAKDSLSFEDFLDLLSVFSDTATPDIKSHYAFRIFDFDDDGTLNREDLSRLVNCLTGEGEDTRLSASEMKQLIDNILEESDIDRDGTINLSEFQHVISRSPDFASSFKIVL
inactive: [1] -0.073 | [2] 0.047 | [3] -0.046 | [4] 0.023 | [5] -0.006 | [6] -0.008 | [7] 0.06 | [8] 0.051 | [9] 0.115 | [10] 0.059 | [11] -0.014 | [12] -0.016 | [13] 0.022 | [14] 0.045 | [15] 0.008 | [16] 0.004 | [17] 0.002 | [18] -0.011 | [19] 0.041 | [20] 0

CMTM3 (UniProt Q96MX0)
Sequence of UniProt Q96MX0 (Q96MX0 whole entry, looked up): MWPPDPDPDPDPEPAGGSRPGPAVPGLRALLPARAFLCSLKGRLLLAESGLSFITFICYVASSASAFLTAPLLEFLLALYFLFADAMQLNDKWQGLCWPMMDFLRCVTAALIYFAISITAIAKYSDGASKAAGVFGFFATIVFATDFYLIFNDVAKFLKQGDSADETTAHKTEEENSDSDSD
inactive: [1] -0.027 | [2] 0.029 | [3] -0.069 | [4] 0.023 | [5] -0.052 | [6] 0.016 | [7] 0.042 | [8] 0.025 | [9] -0.057 | [10] -0.059 | [11] 0.07 | [12] 0.048 | [13] 0.05 | [14] 0.144 | [15] 0.015 | [16] 0.023 | [17] -0.111 | [18] -0.115 | [19] -0.055 | [20] -0.026

CSNK2A1 (UniProt P68400)
Sequence of UniProt P68400 (P68400 whole entry, looked up): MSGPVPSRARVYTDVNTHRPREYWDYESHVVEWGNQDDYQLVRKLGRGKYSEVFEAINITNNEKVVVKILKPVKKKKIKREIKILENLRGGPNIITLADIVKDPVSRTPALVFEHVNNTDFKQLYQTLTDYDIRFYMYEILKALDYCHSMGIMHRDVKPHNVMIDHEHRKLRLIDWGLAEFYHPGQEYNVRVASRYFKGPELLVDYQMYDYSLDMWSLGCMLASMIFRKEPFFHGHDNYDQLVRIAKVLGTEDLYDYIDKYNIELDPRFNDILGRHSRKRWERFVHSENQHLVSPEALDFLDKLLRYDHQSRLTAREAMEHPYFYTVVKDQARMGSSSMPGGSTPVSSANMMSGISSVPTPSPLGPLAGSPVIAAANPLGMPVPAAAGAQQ
inactive: [1] -0.038 | [2] 0.016 | [3] 0.007 | [4] -0.021 | [5] -0.002 | [6] -0.007 | [7] -0.006 | [8] -0.003 | [9] 0.027 | [10] -0.018 | [11] -0.022 | [12] 0.061 | [13] 0 | [14] 0.058 | [15] -0.029 | [16] 0.049 | [17] -0.013 | [18] 0.019 | [19] 0.003 | [20] -0.068
